These results are taken from PubChem BioAssay (NCATS).

The target of assay [1] is Lysosomal acid glucosylceramidase (Homo sapiens) (UniProt P04062). The assay is described as follows: Glucocerebrosidase-p2 (AID 348; in the data active = potency below about 10 µM; also: potency is read from the fitted curve at half-maximal effect). The settings on record: purified GBA, blue fluorogenic substrate, 40 min. The essentials: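 Compounds titrated from 0.6 nM upwards against 0.2 nM enzyme in pH 5.9 citric acid/KH2PO4, taurocholate, tween-20; blue fluorogenic substrate 80 uM, 40 min room temperature, stopped and read Ex 365/Em 440 for AC50.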

A short description of assay [2]: AP1 Signaling Pathway (AID 357). Also: % is scaled to controls: 0 for no effect and ±100 for the full control effect. To be noted: ME-180 AP-1-bla reporter, EGF-induced, beta-lactamase ratio, 5 h; at 7.69 µM (top of the series) unless noted. The essentials: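 ME-180 cells with beta-lactamase reporter under AP-1 response element, stimulated with EC50 EGF; compounds tested in titration series, 5 h at 37 °C. CCF4 substrate added 2.5 h at room temperature; 460/530 nm emission ratio gave %activity and AC50.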

Assay [3] has as its target Cytochrome P450 1A2 (Homo sapiens) (UniProt P05177). The assay is described as follows: p450-cyp1a2 (AID 410; calls by dose curve; also: potency is read from the fitted curve at half-maximal effect). The settings on record: recombinant CYP1A2, luciferin-ME demethylation, luminescence; series mostly up to 57 µM. In short, it runs like this: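 20nM CYP1A2 with 100uM Luciferin-ME (at Km) in 100mM KPO4; compound preincubated 10 min, NADPH regeneration added, 60 min at room temperature. Luciferin quantified by luminescence after detection reagent; normalized to 57 uM furafylline.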

A short description of assay [4]: Stat Signaling Pathway (AID 446).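 Also: ME-180 cervical cancer cells given 40 pM IL-6 alongside compound; SIE-controlled beta-lactamase reporter measured as 460/530 nm FRET emission ratio; % is scaled to controls: 0 for no effect and ±100 for the full control effect.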 The settings on record: ME-180 SIE beta-lactamase reporter, IL-6 stimulated, 5 h; at 7.69 µM (top of the series) unless noted. In short, it runs like this: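 Reporter line: ME-180 cervical carcinoma, SIE-beta-lactamase. Treatment: compound with 40 pM IL-6, 5 hrs, 37 C, in low-serum OPTI-MEM with 10 mM HEPES pH 7.3. Detection: 460/530 nm fluorescence.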

Assay [5] concerns the target Glucocorticoid receptor (Homo sapiens) (UniProt P04150). The assay is described as follows: GR-EFC Redistribution (AID 451; calls by dose curve; also: potency is read from the fitted curve at half-maximal effect). To be noted: CHO-K1 GR-EFC translocation, beta-gal luminescence, 2 h. In short, it runs like this: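 CHO-K1 cells stably expressing nuclear-localized β-gal enzyme acceptor and GR fused C-terminally to the enzyme donor fragment; ligand-driven nuclear translocation restores β-gal by complementation. Compounds titrated up to 46 uM final, 2 h at 37 °C; luminescence read.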

Assay [6] has as its target Mitogen-activated protein kinase 10 (Mus musculus) (UniProt Q61831). The experiment in a line: JNK3 AlphaScreen Assay (AID 530).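 Also: kinase came from lysate of stimulated human HepG2 cells; signal reports phosphorylation of biotinylated GST-cJun 1-79 at Ser73 with 10 µM ATP; % is scaled to controls: 0 for no effect and ±100 for the full control effect.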 To be noted: JNK3 lysate, c-Jun phosphorylation; series mostly up to 57.1 µM. The essentials: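 Inhibitors reduce antibody binding to phosphorylated biotin-cJun, lowering AlphaScreen luminescence. Lysates from HepG2 cells pre-activated by IL-1beta plus TNF-alpha supplied JNK3; compounds were titrated.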
Background: In Alpha technology, singlet oxygen from a donor bead excites a nearby acceptor bead.

A short description of assay [7]: qHTS Assay for Identification of Small Molecule Agonists for Hypoxia Response Element Signaling Pathway (AID 914; active = well fitted activation curve with a large enough effect in the signal ratio, with a control signal flat, not every such curve was filed as active; the % refers to the signal ratio; also: % of control where 0% means no effect). The settings on record: ME-180 (cervical carcinoma) HRE-bla reporter, beta-lactamase ratio, CoCl2, 17 h; activation: hits give high values. In short, it runs like this:
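Compounds in a titration series were added to ME-180 reporter cells alongside an EC50 level of CoCl2. After 17 hours, beta-lactamase activity was read as the 460nm/530nm emission ratio of CCF4, giving AC50 values.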

Assay [8] is described as follows: Primary qHTS for small molecule stabilizers of the endoplasmic reticulum resident proteome: Secreted ER Calcium Modulated Protein (SERCaMP) assay (AID 1508630; active = well fitted curve in the direction sought with a large enough effect; an effect the other way counts as inactive or inconclusive; also: % is scaled to controls: 0 for no effect and ±100 for the full control effect). The settings on record: SH-SY5Y GLuc-SERCaMP (Gaussia luciferase released on ER calcium loss) secretion, thapsigargin, luminescence; series mostly up to 38.4 µM. In short, it runs like this: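 GLuc-SERCaMP-expressing SH-SY5Y cells, pretreated 16 h with compound, are challenged with thapsigargin to empty ER calcium stores; after 4 h, coelenterazine is added directly to the medium and luminescence is imaged.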

A short description of assay [9]: NFAT Signaling Pathway (AID 444). The settings on record: Jurkat NFAT-bla M1, carbachol, beta-lactamase ratio, 5 h; at 7.69 µM (top of the series) unless noted. The essentials:
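Jurkat cells carrying an NFAT-driven β-lactamase reporter and co-transfected muscarinic M1 receptor were treated with compound plus carbachol (1 uM final, an EC50 level) for 5 h at 37 °C. CCF4 loading followed for 1 h at RT; 460/530 nm ratio gave %activity.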

The target of assay [10] is Glucocorticoid receptor (Homo sapiens) (UniProt P04150). The experiment in a line: GR-GFP Redistribution (AID 450;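 active = compounds whose dose series gives a full or clear partial fitted curve of increased nuclear translocation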; also: potency is read from the fitted curve at half-maximal effect). To be noted: U2OS GR-GFP nuclear translocation, laser cytometry, 2 h.
For assay [11], the target named is 3',5'-cyclic-AMP phosphodiesterase 4B (Homo sapiens) (UniProt Q07343). The assay is described as follows: qHTS Assay for Inhibitors of PDE-IV (AID 607; active = well fitted activation curve with a large enough effect in the main read-out, with a control signal flat, not every such curve was filed as active; also: % of control where 0% means no effect). To be noted: HEK293 ACTOne CNG channel cells, membrane potential fluorescence; series mostly up to 22.9 µM. In short, it runs like this: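 Cell-based read-out of cAMP via a modified cyclic nucleotide-gated channel and membrane potential dye (535/590 nm) in HEK293 cells expressing PDE4 endogenously. Compounds tested up to 22.9 uM final; 100 uM RO 20-1724 reference.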

Assay [12] deals with Cytochrome P450 3A4 (Homo sapiens) (UniProt P08684). The experiment in a line: qHTS Assay for Inhibitors and Substrates of Cytochrome P450 3A4 (AID 884; active = well fitted curve in the direction sought with a large enough effect; an effect the other way counts as inactive or inconclusive; also: potency is read from the fitted curve at half-maximal effect; nearly all actives have a fitted effect of over 50% in size). The settings on record: recombinant CYP3A4, Luciferin-PPXE luminescence; series mostly up to 57.1 µM. In short, it runs like this:
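20 nM human CYP3A4 with 25 uM Luciferin-PPXE (at KM) in 200 mM KPO4, preincubated 10 min with compound; NADPH regeneration started a 60 min RT reaction. Luciferin detected by luminescence, normalized to 57 uM ketoconazole as full inhibition.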

Assay [13] shares this target. The experiment in a line: qHTS Assay for Activators of Cytochrome P450 3A4 (AID 885; active = well fitted curve in the direction sought with a large enough effect; an effect the other way counts as inactive or inconclusive; also: nearly all actives have a fitted effect of over 65% in size). The settings on record: recombinant CYP3A4, Luciferin-PPXE luminescence, 60 min; series mostly up to 57.1 µM. The essentials: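 Signal was normalized against complete inhibition by 57 uM ketoconazole. The reaction used 20nM CYP3A4 with 25uM Luciferin-PPXE, 10-min compound preincubation and a 60-min NADPH-supported step at RT.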
(In general: In qHTS, concentration-response curves come from the screen itself.)

Assay [14] is described as follows: Confirmation and Secondary Assay for Modulators of Hemoglobin Beta Chain Splicing at IVS2 654 locus (AID 910; active = well fitted curve in the direction sought with a large enough effect; an effect the other way counts as inactive or inconclusive;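 also: per-well total GFP intensity by laser scanning cytometry after 2-day treatment; % of control where 0% means no effect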). The settings on record: HeLa EGFP-654 splicing reporter, GFP fluorescence, 48 h; series mostly up to 38.3 µM. The essentials:
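HeLa cells stably carrying EGFP interrupted by mutant beta-globin IVS2-654 intron (CMV-driven) were treated with compound for 2 days at 37C; corrected splicing was scored as total peak GFP intensity per well (488 nm excitation, 500-520 nm emission).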

Assay [15] can be described thus: Confirmation and Secondary Assay for Modulators of Hemoglobin Beta Chain Splicing at IVS2 705 locus (AID 930; active = well fitted curve in the direction sought with a large enough effect; an effect the other way counts as inactive or inconclusive;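 also: HeLa cells stably expressing the EGFP-705 splicing reporter; % of control where 0% means no effect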). The settings on record: HeLa EGFP-705 splicing reporter, GFP fluorescence, 48 h; series mostly up to 38.3 µM. The essentials: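 Assay measures total GFP intensity per well in HeLa EGFP-705 cells after 2 days with compound; mis-splicing normally truncates EGFP, so fluorescence indicates corrected splicing.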

Assay [16] addresses Ubiquitin carboxyl-terminal hydrolase 1 (Homo sapiens) (UniProt O94782). The assay is described as follows: Inhibitors of USP1/UAF1: Pilot qHTS (AID 504865; active = well fitted curve in the direction sought with a large enough effect; an effect the other way counts as inactive or inconclusive;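 also: rhodamine fluorescence freed from ubiquitin-rhodamine substrate followed over time; top concentration of the series differs between compounds; % is scaled to controls: 0 for no effect and ±100 for the full control effect; nearly all actives have a fitted effect of over 35% in size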). The settings on record: purified USP1/UAF1, Ub-rhodamine cleavage fluorescence; series mostly up to 54.9 µM. In short, it runs like this:
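Deubiquitinase activity followed as kinetic rhodamine fluorescence release from 150 nM Ub-Rho. 1 nM USP1/UAF1 with compound, after 15 min room-temperature preincubation, in HEPES pH 7.8 buffer containing TCEP, EDTA, BSA and Tween-20.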

Values without a mark were called inactive. Results filed as inconclusive are left out. The source made the active and inactive calls. Unless noted, calls follow the shape of the dose curve; as a rule, active = well fitted curve in either direction with a large enough effect (not every such curve was filed as active); inconclusive = small, poorly fitted or top-dose-only effect, or another doubt; inactive = flat fitted curve, though single readings scatter. A value given as a limit tells only on which side of the number the result lay.

Glucocorticoid receptor (Homo sapiens), sequence (P04150 whole entry, looked up, the tested form may be a part): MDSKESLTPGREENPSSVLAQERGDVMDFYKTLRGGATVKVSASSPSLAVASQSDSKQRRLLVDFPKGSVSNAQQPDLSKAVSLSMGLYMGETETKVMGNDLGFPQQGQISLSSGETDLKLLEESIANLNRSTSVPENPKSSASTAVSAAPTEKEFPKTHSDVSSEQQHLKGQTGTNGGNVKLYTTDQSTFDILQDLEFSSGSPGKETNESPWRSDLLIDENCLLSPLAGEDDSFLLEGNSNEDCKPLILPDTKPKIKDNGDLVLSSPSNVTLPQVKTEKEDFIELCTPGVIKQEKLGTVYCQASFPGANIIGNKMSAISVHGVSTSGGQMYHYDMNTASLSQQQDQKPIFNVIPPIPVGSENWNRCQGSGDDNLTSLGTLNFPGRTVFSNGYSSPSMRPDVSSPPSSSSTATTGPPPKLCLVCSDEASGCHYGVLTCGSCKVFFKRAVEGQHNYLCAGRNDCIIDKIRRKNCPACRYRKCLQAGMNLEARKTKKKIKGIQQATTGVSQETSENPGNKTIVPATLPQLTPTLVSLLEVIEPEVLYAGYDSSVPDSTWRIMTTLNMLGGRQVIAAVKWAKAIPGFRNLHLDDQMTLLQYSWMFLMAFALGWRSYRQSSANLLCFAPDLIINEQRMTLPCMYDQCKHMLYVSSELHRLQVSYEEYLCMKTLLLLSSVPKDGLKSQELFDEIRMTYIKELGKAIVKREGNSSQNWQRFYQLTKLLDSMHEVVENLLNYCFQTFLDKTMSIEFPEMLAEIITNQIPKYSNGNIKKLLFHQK
Lysosomal acid glucosylceramidase (Homo sapiens), sequence (P04062 whole entry, looked up): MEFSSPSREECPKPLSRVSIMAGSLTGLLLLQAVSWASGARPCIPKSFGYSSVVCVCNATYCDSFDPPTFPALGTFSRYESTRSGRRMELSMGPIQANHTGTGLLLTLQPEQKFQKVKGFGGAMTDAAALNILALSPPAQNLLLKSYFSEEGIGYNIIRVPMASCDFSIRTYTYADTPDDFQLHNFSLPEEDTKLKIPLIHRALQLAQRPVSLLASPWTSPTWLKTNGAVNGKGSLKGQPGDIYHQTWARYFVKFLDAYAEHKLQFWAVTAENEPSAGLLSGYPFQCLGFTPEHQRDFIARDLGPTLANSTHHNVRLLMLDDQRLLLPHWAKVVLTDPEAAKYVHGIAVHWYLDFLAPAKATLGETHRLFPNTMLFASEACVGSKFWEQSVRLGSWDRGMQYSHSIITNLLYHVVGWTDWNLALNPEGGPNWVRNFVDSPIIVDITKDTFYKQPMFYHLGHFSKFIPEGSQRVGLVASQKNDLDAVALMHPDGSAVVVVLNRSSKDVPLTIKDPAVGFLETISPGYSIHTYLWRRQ
3',5'-cyclic-AMP phosphodiesterase 4B (Homo sapiens), sequence (Q07343 whole entry, looked up): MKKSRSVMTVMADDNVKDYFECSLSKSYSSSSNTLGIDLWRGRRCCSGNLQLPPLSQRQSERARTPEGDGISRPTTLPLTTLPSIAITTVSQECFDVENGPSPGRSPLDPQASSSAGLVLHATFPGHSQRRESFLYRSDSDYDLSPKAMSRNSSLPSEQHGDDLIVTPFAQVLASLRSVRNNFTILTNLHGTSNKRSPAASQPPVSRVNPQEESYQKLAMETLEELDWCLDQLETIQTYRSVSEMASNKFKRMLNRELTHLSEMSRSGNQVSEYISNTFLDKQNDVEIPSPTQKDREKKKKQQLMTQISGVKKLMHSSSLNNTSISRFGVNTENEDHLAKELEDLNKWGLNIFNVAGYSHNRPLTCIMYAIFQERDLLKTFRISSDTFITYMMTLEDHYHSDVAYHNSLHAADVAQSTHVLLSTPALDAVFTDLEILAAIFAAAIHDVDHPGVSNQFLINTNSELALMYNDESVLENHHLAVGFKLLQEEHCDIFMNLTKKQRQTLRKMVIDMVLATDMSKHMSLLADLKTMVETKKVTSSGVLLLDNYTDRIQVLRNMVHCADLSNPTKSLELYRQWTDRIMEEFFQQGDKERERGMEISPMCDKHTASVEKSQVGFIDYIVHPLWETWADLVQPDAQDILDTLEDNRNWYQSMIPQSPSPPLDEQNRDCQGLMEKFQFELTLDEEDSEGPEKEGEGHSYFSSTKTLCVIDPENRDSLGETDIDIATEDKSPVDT
Cytochrome P450 3A4 (Homo sapiens), sequence (P08684 whole entry, looked up): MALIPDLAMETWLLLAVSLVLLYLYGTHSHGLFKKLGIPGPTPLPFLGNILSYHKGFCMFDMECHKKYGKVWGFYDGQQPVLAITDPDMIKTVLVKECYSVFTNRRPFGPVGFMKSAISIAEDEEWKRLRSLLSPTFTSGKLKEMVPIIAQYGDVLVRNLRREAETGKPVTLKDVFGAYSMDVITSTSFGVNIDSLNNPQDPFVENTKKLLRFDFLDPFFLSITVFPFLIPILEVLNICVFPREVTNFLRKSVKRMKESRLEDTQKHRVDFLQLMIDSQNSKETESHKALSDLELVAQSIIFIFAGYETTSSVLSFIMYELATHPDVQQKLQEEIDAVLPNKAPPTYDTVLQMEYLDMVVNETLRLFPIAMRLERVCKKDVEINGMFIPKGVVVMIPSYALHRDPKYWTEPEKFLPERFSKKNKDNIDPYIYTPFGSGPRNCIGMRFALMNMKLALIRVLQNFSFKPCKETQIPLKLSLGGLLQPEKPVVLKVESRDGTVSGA
Cytochrome P450 1A2 (Homo sapiens), sequence (P05177 whole entry, looked up): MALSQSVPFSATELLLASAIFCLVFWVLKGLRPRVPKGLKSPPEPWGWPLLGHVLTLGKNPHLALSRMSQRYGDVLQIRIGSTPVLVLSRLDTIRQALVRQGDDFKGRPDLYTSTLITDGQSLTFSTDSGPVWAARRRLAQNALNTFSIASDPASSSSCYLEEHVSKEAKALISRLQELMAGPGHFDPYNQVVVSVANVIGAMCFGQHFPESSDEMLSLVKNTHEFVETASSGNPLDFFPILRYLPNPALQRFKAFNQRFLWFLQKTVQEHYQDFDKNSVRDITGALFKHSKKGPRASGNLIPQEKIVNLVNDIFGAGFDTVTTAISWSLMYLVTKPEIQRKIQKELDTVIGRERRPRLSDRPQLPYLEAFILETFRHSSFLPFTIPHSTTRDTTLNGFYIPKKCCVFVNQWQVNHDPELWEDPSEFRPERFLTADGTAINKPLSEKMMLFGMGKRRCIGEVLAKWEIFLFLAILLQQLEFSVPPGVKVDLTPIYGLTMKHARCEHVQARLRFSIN
Ubiquitin carboxyl-terminal hydrolase 1 (Homo sapiens), sequence (O94782 whole entry, looked up): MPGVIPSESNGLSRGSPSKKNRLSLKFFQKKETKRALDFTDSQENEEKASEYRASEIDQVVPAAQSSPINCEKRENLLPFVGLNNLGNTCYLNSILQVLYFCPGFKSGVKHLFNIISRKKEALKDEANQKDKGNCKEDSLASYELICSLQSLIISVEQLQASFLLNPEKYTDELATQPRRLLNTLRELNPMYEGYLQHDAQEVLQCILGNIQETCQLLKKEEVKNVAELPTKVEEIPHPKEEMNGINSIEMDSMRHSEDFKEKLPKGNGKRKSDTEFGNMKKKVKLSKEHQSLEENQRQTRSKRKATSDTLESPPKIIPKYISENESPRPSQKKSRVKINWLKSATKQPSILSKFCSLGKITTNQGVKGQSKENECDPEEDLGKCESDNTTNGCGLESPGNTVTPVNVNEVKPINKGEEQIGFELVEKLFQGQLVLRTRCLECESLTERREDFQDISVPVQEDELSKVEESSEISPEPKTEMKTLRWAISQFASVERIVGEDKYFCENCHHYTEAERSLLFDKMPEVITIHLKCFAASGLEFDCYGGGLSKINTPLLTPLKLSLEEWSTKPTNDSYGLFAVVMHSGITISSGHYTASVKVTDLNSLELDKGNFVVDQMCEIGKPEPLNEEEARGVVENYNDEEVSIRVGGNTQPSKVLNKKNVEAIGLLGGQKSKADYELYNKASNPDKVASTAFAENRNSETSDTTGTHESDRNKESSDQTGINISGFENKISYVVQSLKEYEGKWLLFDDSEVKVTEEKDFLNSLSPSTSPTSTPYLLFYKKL

For the compound `N#Cc1cccc(NC(=O)N2CCCC3(CCN(C(=O)c4cc(C(F)(F)F)cc(C(F)(F)F)c4)CC3)C2)c1`, the Potency in [1] was above 11.4 µM; in [3], 6.31 µM (active); in assay [5] it was above 46 µM. Besides, the activity change, negative = inhibition in assay [2] was -21.5%. In addition, in assay [4], the activity, negative = inhibition is -13.7%. Further, the Potency result in assay [6] is “inactive”. The activation in [7] is -10.4%. Also, the result in assay [8] was inactive.

On to `COc1ncc2nc(C)c(=O)n(Cc3cccs3)c2n1`, for which the Potency was above 11.4 µM in assay [1], above 9.22 µM in assay [10] and above 46 µM in [5]. The activity change, negative = inhibition in [2] is -2.91%; in assay [9], -7.05%. Moreover, the activity, negative = inhibition in assay [4] was -7.75%. For the same compound, the Potency result in [6] and in assay [11] was “inactive” in each case. The outcome in [8] was inactive.

For `COc1ccc(-c2nc3cnc(OC)nc3n(Cc3ccc(F)cc3)c2=O)cc1`, the Potency in [1] was above 11.4 µM; in [10] it was above 9.22 µM; in assay [5] it was above 46 µM. The activity change, negative = inhibition is 8.95% in assay [2] and -6.96% in assay [9]. Moreover, the activity, negative = inhibition in [4] was 5.66%. Besides, the Potency result in assay [6] was “inactive”. Further, the result in [8] was inactive.

With `Cn1c(=O)c(-c2cc(F)cc(F)c2)nc2cnc(Oc3cccc(Cl)c3)nc21`, the figures for the Potency in assay [1], in [10] and in [5] were above 11.4 µM, above 9.22 µM and above 46 µM, respectively. Further, the activity change, negative = inhibition in assay [2] was -16%; in assay [9] it was -4.07%. Besides, the activity, negative = inhibition in assay [4] is 7.63%. Also, the Potency result in [6] and in [11] was “inactive” throughout. Also, the outcome in assay [8] was inactive.

As to `CS(=O)(=O)Nc1cccc(-c2nc(NCc3cccs3)c3ccccc3n2)c1`, the Potency is above 2.29 µM in assay [1]; 1 µM (active) in assay [3]; above 46 µM in assay [10]; above 46 µM in [5]; 3.16 µM (active) in assay [12]. The activity change, negative = inhibition in assay [2] is -19.7%. The Potency result in assay [6], in assay [13], in [14] and in assay [16] was “inactive” in each case. Besides, the compound was called inactive in assay [15] and in assay [8].

With `COc1cccc(Cn2c(=O)c(C)nc3cnc(Oc4ccccc4)nc32)c1`, the figures for the Potency in assay [1], in assay [10] and in assay [5] were above 11.4 µM, above 9.22 µM and above 46 µM, respectively. Besides, the results for the activity change, negative = inhibition in assay [2] and in assay [9] were -12.2% and -3.17%, respectively. Further, the activity, negative = inhibition in assay [4] was -2.47%. In [6], the Potency entry is “inactive”. In addition, in [8], the result was inactive.

For the compound `COc1ncc2nc(CCc3ccccc3)c(=O)n(Cc3ccc(F)cc3)c2n1`, the Potency in assay [1] is above 11.4 µM; in assay [10], above 9.22 µM; in assay [5], above 46 µM. For the same compound, the activity change, negative = inhibition in assay [2] is -3.95%; in [9], -13.1%. Besides, in assay [4], the activity, negative = inhibition was 2.49%. Further, the Potency entry in [6] is “inactive”. In addition, the outcome in assay [8] was inactive.
